Inconclusive results are not listed. The source made the active and inactive calls. How the source made its calls, unless noted: active means hit-call score of the fitted dose curve at least 0.9, where 1 is the maximum; inactive means score below 0.9.
Key:
THRB (gene 7068) = THRB (gene 7068) (UniProt P10828); assay: TOX21_TRB_COA_Antagonist_Followup_ratio: Tox21 Thyroid Hormone Receptor beta Antagonism through Coactivator Recruitment Follow-Up Assay, Ratio (AID 2283967; active means hit-call score of the fitted dose curve at least 0.9, where 1 is the maximum)
In short: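 Cell-free TR-FRET coactivator recruitment with GST-tagged TRβ LBD (5.0 nM) and fluorescein-labeled SRC-2 peptide (200 nM) detected by terbium anti-GST antibody (2 nM). The 520:495 nm emission ratio was normalized to DMSO (0%) and T3 (100%).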

[1] = TOX21_TR_RXR_BLA_Antagonist_Followup_viability: Viability Assessment in the Tox21 Thyroid Hormone Receptor beta Retinoid X Receptor alpha (RXRa) Antagonism Beta-lactamase (BLA) Follow-Up Assay (AID 2283979; active means hit-call score of the fitted dose curve at least 0.9, where 1 is the maximum)
Description: GeneBLAzer RXRa-UAS-bla HEK293T assay (RXRa-bla) (ThermoFisherScientific Catalog No. K1697) was run in qHTS 1536 well format as a secondary assay for specificity of response in the TOX21_TR_GH3_LUC_Agonist assay.TOX21_TR_RXR_BLA_Antagonist_Followup_viability is a component of the TOX21_TR_RXR_BLA_Antagonist_Followup assay. This component measures cell viability using the CellTiter-Glo Luciferase-coupled ATP quantitation.The assay component endpoint TOX21_TR_RXR_BLA_Antagonist_Followup_viability was analyzed with bidirectional fitting relation to DMSO as the negative control and baseline of activity. Using a type of viability reporter, loss-of-signal activity can be used to understand changes in viability. […]
Cell Media Required: Growth (90% DMEM/F-12, 10% Fetal Bovine Calf Serum, 100U/ml Penicillin, 100 ug/ml Streptomycin), Assay (10ng/mL sodium selenite, 10 ug/mL humanapo-transferrin, 10 uM ethanolamine, 10 ug/mL insulin, 500 ug/mL bovine serum albumin (BSA))Assay Protocol: RXRa-bla cells were seeded at 2,500/well in 6 uL of the assay medium containing phenol red-free DMEM with 2% charcoal-stripped FBS in 1,536-well black-wall/clear-bottom plates (Greiner Bio-One North America) usinga Multidrop Combi dispenser. […] After 2-h incubation at room temperature, the fluorescence intensity was measured using an Envision plate reader (Perkin Elmer). Data were expressed as the ratio of 460:530 nm.

[2] = CCTE_Harrill_HTTr_Viability_DMEM_6hr: (Pilot) CCTE's 6-hour Cell Viability Assessment for the High-Throughput Transcriptomics (HTTr) Platform, in MCF-7 cells cultured in DMEM + 10% fetal bovine serum, Harrill Lab (AID 2283973)
In short: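 MCF-7 cells in DMEM + 10% FBS, eight-point dilution series, 6 h exposure. Membrane integrity by propidium iodide exclusion with high-content imaging; bidirectional fit versus DMSO.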

[3] = CCTE_Harrill_HTTr_Viability_DMEM_12hr: (Pilot) CCTE's 12-hour Cell Viability Assessment for the High-Throughput Transcriptomics (HTTr) Platform, in MCF-7 cells cultured in DMEM + 10% fetal bovine serum, Harrill Lab (AID 2283974)
In short: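 MCF-7 cells in DMEM + 10% FBS exposed 12 h to an eight-point dilution series; membrane integrity scored by propidium iodide exclusion with high-content imaging, bidirectional fitting versus DMSO.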

[4] = CCTE_Harrill_HTTr_Viability_DMEM_24hr: (Pilot) CCTE's 24-hour Cell Viability Assessment for the High-Throughput Transcriptomics (HTTr) Platform, in MCF-7 cells cultured in DMEM + 10% fetal bovine serum, Harrill Lab (AID 2283975)
In short: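 MCF-7 cells in DMEM with 10% FBS exposed for 24 hours to an eight-point dilution series. Membrane integrity by propidium iodide exclusion with high content imaging; bidirectional fit against DMSO.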

[5] = CCTE_Harrill_HTTr_Viability_PRF_DMEM_6hr: (Pilot) CCTE's 6-hour Cell Viability Assessment for the High-Throughput Transcriptomics (HTTr) Platform, in MCF-7 cells cultured phenol red-free DMEM + 10% charcoal-stripped fetal bovine serum, Harrill Lab (AID 2283976)
In short: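 MCF-7 cells in phenol red-free DMEM with 10% charcoal-stripped FBS exposed 6 hours to an eight-point dilution series. Propidium iodide exclusion imaged; curves fitted bidirectionally against DMSO.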

[6] = CCTE_Harrill_HTTr_Viability_PRF_DMEM_12hr: (Pilot) CCTE's 12-hour Cell Viability Assessment for the High-Throughput Transcriptomics (HTTr) Platform, in MCF-7 cells cultured in phenol red-free DMEM + 10% charcoal-stripped fetal bovine serum, Harrill Lab (AID 2283977)
Description: This is a cell-based assay that evaluates cell viability using high content imaging to evaluate membrane integrity using propidium iodide dye exclusion in a 384 well format.One of seven assay components measured from the CCTE_Harrill_HTTr_Viability assay. This was part of a pilot experiment. This is a cell-based assay that evaluates cell viability in MCF-7 cells cultured in phenol red-free DMEM + 10% charcoal-stripped fetal bovine serum. High content imaging is used to evaluate membrane integrity using propidium iodide dye exclusion. Measurements are taken at 12 hours after chemical dosing in 384-well format.The assay component endpoint CCTE_Harrill_HTTr_Viability_PRF_DMEM_12hr was analyzed with bidirectional fitting relation to DMSO as the negative control and baseline of activity. Using a type of viability reporter to understand changes in cytotoxicity, gain-of-signal activity can be used to evaluate membrane integrity using propidium iodide dye exclusion. To generalize the intended target to other relatable targets, this assay endpoint is annotated to cell cycle, where the subfamily is cytotoxicity.
Chemicals were tested in MCF7 cells in an eight point dilution series with a twelve hour exposure duration.

[7] = biological target: Retinoic acid receptor RXR-alpha (Homo sapiens) (UniProt P19793); assay: TOX21_TR_RXR_BLA_Agonist_Followup_ratio: Tox21 Thyroid Hormone Receptor beta Retinoid X Receptor alpha (RXRa) Agonism Beta-lactamase (BLA) Follow-Up Assay, Ratio (AID 2283968; active means hit-call score of the fitted dose curve at least 0.9, where 1 is the maximum)
In short: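 RXRa-UAS-bla HEK293T cells (GAL4 beta-lactamase reporter) were treated with compounds at 11 concentrations in triplicate for 16 h at 37C/5% CO2, then loaded with CCF4-AM substrate for 2 h at room temperature; activity is the 460:530 nm ratio versus DMSO baseline.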

[8] = TOX21_TR_RXR_BLA_Agonist_Followup_viability: Viability Assessment in the Tox21 Thyroid Hormone Receptor beta Retinoid X Receptor alpha (RXRa) Agonism Beta-lactamase (BLA) Follow-Up Assay (AID 2283970; active means hit-call score of the fitted dose curve at least 0.9, where 1 is the maximum)
In short: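 RXRa-UAS-bla HEK293T cells seeded at 2,500/well in phenol red-free DMEM with 2% charcoal-stripped FBS, exposed to compound 16h at 37C/5% CO2 in qHTS. Viability read by CellTiter-Glo ATP luminescence; bidirectional fitting against DMSO baseline, signal loss indicating cytotoxicity.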

[9] = biological target: Retinoic acid receptor RXR-alpha (Homo sapiens) (UniProt P19793); assay: TOX21_TR_RXR_BLA_Antagonist_Followup_ratio: Tox21 Thyroid Hormone Receptor beta Retinoid X Receptor alpha (RXRa) Antagonism Beta-lactamase (BLA) Follow-Up Assay, Ratio (AID 2283972; active means hit-call score of the fitted dose curve at least 0.9, where 1 is the maximum)
In short: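 Antagonist mode used GAL4 UAS-driven beta-lactamase in HEK293T cells expressing RXRa, treated for 16 h with compound concentration series. Activity was taken from the blue/green (460:530 nm) ratio of cleaved to uncleaved substrate.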

Measured: outcome

Retinoic acid receptor RXR-alpha (Homo sapiens), sequence (P19793 whole entry, looked up, the tested form may be a part): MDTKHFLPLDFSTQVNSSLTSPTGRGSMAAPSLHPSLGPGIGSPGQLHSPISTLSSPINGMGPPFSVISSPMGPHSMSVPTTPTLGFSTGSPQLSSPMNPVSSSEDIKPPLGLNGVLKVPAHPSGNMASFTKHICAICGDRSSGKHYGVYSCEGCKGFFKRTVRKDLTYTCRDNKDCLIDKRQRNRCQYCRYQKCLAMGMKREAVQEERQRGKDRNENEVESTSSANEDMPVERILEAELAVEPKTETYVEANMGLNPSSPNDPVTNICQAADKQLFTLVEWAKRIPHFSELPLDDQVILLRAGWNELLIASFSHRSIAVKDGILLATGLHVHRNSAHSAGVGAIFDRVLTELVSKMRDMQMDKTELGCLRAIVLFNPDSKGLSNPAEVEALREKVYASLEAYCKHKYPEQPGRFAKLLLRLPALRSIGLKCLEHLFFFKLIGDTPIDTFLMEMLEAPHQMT
THRB (gene 7068), sequence (P10828 whole entry, looked up, the tested form may be a part): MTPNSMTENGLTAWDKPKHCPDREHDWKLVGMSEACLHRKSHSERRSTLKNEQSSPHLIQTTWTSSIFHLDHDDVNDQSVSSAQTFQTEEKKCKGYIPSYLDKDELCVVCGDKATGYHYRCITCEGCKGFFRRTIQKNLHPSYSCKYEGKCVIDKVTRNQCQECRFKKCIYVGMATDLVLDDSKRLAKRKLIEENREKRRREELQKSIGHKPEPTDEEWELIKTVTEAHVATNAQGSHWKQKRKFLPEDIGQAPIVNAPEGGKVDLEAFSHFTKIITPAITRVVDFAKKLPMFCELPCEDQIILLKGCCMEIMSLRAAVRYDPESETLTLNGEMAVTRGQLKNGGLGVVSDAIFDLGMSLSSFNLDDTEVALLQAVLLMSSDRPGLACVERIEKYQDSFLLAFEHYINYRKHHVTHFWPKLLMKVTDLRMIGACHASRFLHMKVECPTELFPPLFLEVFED

C[C@]12CCC(=O)C=C1CC[C@@H]1[C@@H]2CC[C@@]2(C)[C@H]1CC[C@]2(C)O
inactive: THRB (gene 7068) | [1]

CCC(C)(c1ccc(O)cc1)c1ccc(O)cc1
inactive: [2] | [3] | [4] | [5] | [6]

Cc1cc(O)ccc1Cl
inactive: [7] | [8]

CO/C=C(/C(=O)OC)c1ccccc1COc1cccc(C(F)(F)F)n1
inactive: THRB (gene 7068) | [9] | [1]

CC(C)(c1ccccc1)c1ccc(O)cc1
inactive: [2] | [3] | [4] | [5] | [6]
